Data published in the supplement of paper PMC10849652.
Of roughly 7,900 targets only a part is listed; those with a hit were picked by preference. About 0.6% of all pairs of compound and target were hits.

Legend:
Assay in all cases: log2 fold change, soluble protein after heating vs DMSO (PISA); higher = thermal stabilisation; K562 cells, 10 uM, 30 min; active = over 0.2 and 3.5 SD of the protein, either way, in both replicates (recomputed)
[1] = compound: COC1=CC=C(C=C1)CN2C=CC3=C2C=C(C=C3)C(=O)NO
Method in brief: (§1)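 K562 cells at 2×10^6 cells/mL were treated for 30 min with 10 μM compound, and aliquots were heated for 3 min over 48°C-58°C before pooling. Extraction used PBS with 0.5% NP-40 at 4°C, and soluble protein was the supernatant after 21,000xg for 90 min, measured by TMTpro 16plex LC-MS/MS with channel sums equalised. Thermal stability values, relative to control samples and from duplicates, are log2 fold changes.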

filanesib = compound: CON(C)C(=O)N1N=C(c2cc(F)ccc2F)S[C@@]1(CCCN)c1ccccc1 [filanesib]
Method in brief: as §1

zotarolimus = compound: CO[C@H]1C[C@@H]2CC[C@@H](C)[C@@](O)(O2)C(=O)C(=O)N2CCCC[C@H]2C(=O)O[C@H]([C@H](C)C[C@@H]2CC[C@H](n3cnnn3)[C@H](OC)C2)CC(=O)[C@H](C)/C=C(\C)[C@@H](O)[C@@H](OC)C(=O)[C@H](C)C[C@H](C)/C=C/C=C/C=C/1C [zotarolimus]
Method in brief: as §1

idasanutlin = compound: COc1cc(C(=O)O)ccc1NC(=O)[C@@H]1N[C@@H](CC(C)(C)C)[C@](C#N)(c2ccc(Cl)cc2F)[C@H]1c1cccc(Cl)c1F [idasanutlin]
Method in brief: as §1

alisertib = compound: COc1cc(Nc2ncc3c(n2)-c2ccc(Cl)cc2C(c2c(F)cccc2OC)=NC3)ccc1C(=O)O [alisertib]
Method in brief: as §1

[2] = compound: COc1cc2nc(-c3cc(F)ccc3O)nc(N[C@@H]3CNC[C@H]3C(C)(C)O)c2cc1OC
Method in brief: as §1

gefitinib = compound: COc1cc2ncnc(Nc3ccc(F)c(Cl)c3)c2cc1OCCCN1CCOCC1 [gefitinib]
Method in brief: as §1

[3] = compound: COc1cccc2cc(-c3nc([C@H]4CC[C@H](C(=O)O)CC4)n4ncnc(N)c34)[nH]c12
Method in brief: as §1

lapatinib = compound: CS(=O)(=O)CCNCc1ccc(-c2ccc3ncnc(Nc4ccc(OCc5cccc(F)c5)c(Cl)c4)c3c2)o1 [lapatinib]
Method in brief: as §1

pictilisib = compound: CS(=O)(=O)N1CCN(Cc2cc3nc(-c4cccc5[nH]ncc45)nc(N4CCOCC4)c3s2)CC1 [pictilisib]
Method in brief: as §1

[4] = compound: CS(=O)(=O)c1ccc(-c2cnc(N)c(C(=O)Nc3ccccc3)n2)cc1
Method in brief: as §1

crizotinib = compound: C[C@@H](Oc1cc(-c2cnn(C3CCNCC3)c2)cnc1N)c1c(Cl)ccc(F)c1Cl [crizotinib]
Method in brief: as §1

[5] = compound: C[C@@H]1COCCN1C2=NC(=NC(=C2)C3(CC3)S(=O)(=O)C)C4=C5C=CNC5=CC=C4
Method in brief: as §1

[6] = compound: C[C@H](C1=CC=C(C=C1)C(=O)NC2=C3C=CNC3=NC=C2)N
Method in brief: as §1

duvelisib = compound: C[C@H](Nc1ncnc2nc[nH]c12)c1cc2cccc(Cl)c2c(=O)n1-c1ccccc1 [duvelisib]
Method in brief: as §1

gandotinib = compound: Cc1cc(Nc2cc(CN3CCOCC3)c3nc(C)c(Cc4ccc(Cl)cc4F)n3n2)n[nH]1 [gandotinib]
Method in brief: as §1

tozasertib = compound: Cc1cc(Nc2cc(N3CCN(C)CC3)nc(Sc3ccc(NC(=O)C4CC4)cc3)n2)n[nH]1 [tozasertib]
Method in brief: as §1

[7] = compound: Cc1cc(SCc2sc(-c3ccc(C(F)(F)F)cc3)nc2C)ccc1OCC(=O)O
Method in brief: as §1

doramapimod = compound: Cc1ccc(-n2nc(C(C)(C)C)cc2NC(=O)Nc2ccc(OCCN3CCOCC3)c3ccccc23)cc1 [doramapimod]
Method in brief: as §1

ispinesib = compound: Cc1ccc(C(=O)N(CCCN)[C@@H](c2nc3cc(Cl)ccc3c(=O)n2Cc2ccccc2)C(C)C)cc1 [ispinesib]
Method in brief: as §1

Measured: log2 fold change

HIC2 (UniProt Q96JB3)
UniProt Q96JB3, sequence (Q96JB3 whole entry, looked up): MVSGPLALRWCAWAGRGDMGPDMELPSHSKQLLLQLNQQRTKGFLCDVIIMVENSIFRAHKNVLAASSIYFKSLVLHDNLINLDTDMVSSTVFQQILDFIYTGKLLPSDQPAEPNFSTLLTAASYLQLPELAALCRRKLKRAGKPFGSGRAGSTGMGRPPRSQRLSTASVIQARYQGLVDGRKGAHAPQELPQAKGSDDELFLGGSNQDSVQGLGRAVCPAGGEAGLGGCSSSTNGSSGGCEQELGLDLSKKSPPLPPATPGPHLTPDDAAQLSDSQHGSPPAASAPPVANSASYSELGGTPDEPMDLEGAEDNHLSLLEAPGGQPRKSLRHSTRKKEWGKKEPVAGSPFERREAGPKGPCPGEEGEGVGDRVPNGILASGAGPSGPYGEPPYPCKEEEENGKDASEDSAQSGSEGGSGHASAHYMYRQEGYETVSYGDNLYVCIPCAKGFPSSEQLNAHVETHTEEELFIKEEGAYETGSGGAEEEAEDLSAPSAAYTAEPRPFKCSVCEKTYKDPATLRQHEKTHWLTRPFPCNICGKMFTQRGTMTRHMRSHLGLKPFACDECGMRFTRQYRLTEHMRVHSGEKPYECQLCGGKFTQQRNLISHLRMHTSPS
inactive: [1] -0.067 | filanesib 0.226 | zotarolimus -0.012 | idasanutlin 0.238 | alisertib -0.057 | [2] -0.386 | gefitinib -0.073 | [3] -0.066 | lapatinib 0.207 | pictilisib -0.052 | [4] -0.037 | crizotinib 0.067 | [5] -0.079 | [6] 0.043 | duvelisib -0.103 | gandotinib 0.088 | tozasertib 0.121 | [7] 0.011 | doramapimod 0.121 | ispinesib -0.061

HNRNPUL2 (UniProt Q1KMD3)
inactive: [1] -0.012 | filanesib 0.156 | zotarolimus -0.015 | idasanutlin 0.083 | alisertib -0.026 | [2] 0.105 | gefitinib -0.02 | [3] 0.005 | lapatinib -0.018 | pictilisib 0.035 | [4] -0.092 | crizotinib -0.033 | [5] -0.05 | [6] 0.123 | duvelisib -0.096 | gandotinib -0.005 | tozasertib -0.058 | [7] 0.015 | doramapimod 0.041 | ispinesib 0.004

HOOK3 (UniProt Q86VS8)
UniProt Q86VS8, sequence (Q86VS8 whole entry, looked up): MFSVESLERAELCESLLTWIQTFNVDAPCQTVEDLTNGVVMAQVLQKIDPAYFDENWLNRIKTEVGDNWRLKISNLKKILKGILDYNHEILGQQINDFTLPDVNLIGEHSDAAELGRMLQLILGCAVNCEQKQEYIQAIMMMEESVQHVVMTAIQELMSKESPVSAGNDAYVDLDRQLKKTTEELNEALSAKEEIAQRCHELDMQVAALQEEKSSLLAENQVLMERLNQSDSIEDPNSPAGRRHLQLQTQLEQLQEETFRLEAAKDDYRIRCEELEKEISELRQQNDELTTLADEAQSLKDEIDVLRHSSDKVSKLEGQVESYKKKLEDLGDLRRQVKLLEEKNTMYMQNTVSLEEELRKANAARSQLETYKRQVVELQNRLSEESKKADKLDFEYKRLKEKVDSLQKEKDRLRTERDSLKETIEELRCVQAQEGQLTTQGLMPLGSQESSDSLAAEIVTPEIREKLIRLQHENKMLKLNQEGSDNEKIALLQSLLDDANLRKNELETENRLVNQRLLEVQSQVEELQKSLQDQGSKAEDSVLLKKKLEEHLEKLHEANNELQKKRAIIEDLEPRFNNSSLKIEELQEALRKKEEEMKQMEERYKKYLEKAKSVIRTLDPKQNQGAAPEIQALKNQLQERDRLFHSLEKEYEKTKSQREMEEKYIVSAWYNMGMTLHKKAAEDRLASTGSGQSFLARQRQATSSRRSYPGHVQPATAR
inactive: [1] -0.074 | filanesib -0.108 | zotarolimus 0.001 | idasanutlin 0.036 | alisertib 0.07 | [2] 0.014 | gefitinib -0.006 | [3] 0.018 | lapatinib 0.032 | pictilisib -0.021 | [4] -0.042 | crizotinib -0.123 | [5] -0.05 | [6] 0.036 | duvelisib 0.05 | gandotinib -0.067 | tozasertib 0.037 | [7] 0.033 | doramapimod 0.019 | ispinesib -0.199

GABARAPL1 isoform 2 (UniProt Q9H0R8)
UniProt Q9H0R8, sequence (Q9H0R8 whole entry, looked up): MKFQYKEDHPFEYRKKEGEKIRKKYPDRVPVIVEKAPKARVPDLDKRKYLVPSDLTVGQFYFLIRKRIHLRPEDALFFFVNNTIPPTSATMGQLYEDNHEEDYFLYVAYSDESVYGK
active: crizotinib -0.344 | ispinesib -0.315
inactive: [1] 0.053 | filanesib -0.054 | zotarolimus 0.024 | idasanutlin -0.112 | alisertib 0.024 | [2] 0.007 | gefitinib 0.021 | [3] -0.01 | lapatinib -0.026 | pictilisib 0.115 | [4] 0.105 | [5] 0.048 | [6] -0.045 | duvelisib 0.057 | gandotinib 0.078 | tozasertib -0.008 | [7] 0.026 | doramapimod -0.034

GAGE12F (UniProt P0CL80)
inactive: [1] -0.007 | filanesib 0.02 | zotarolimus -0.054 | idasanutlin 0.055 | alisertib -0.312 | [2] -0.02 | gefitinib -0.03 | [3] 0.123 | lapatinib -0.028 | pictilisib 0.108 | [4] 0.019 | crizotinib 0.034 | [5] 0.092 | [6] 0.081 | duvelisib 0.039 | gandotinib 0.072 | tozasertib 0.006 | [7] 0.03 | doramapimod 0.043 | ispinesib 0.009

HP1BP3 (UniProt Q5SSJ5)
inactive: [1] 0.041 | filanesib 0.145 | zotarolimus -0.003 | idasanutlin 0.095 | alisertib -0.069 | [2] -0.053 | gefitinib 0.154 | [3] -0.024 | lapatinib 0.044 | pictilisib 0.04 | [4] 0.002 | crizotinib -0.121 | [5] -0.013 | [6] 0.163 | duvelisib -0.097 | gandotinib 0.039 | tozasertib -0.011 | [7] 0.121 | doramapimod 0.035 | ispinesib -0.079

HAX1 (UniProt O00165)
UniProt O00165, sequence (O00165 whole entry, looked up): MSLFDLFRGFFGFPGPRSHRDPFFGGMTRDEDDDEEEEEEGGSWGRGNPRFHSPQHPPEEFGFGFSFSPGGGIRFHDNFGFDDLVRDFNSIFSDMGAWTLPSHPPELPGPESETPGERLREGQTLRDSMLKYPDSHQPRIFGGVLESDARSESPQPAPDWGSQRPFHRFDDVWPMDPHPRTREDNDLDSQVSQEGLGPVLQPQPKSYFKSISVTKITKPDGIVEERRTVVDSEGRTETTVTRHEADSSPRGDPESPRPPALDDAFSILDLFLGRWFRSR
active: ispinesib -0.59
inactive: [1] -0.056 | filanesib 0.017 | zotarolimus 0.004 | idasanutlin 0.04 | alisertib -0.007 | [2] -0.311 | gefitinib -0.041 | [3] -0.014 | lapatinib -0.015 | pictilisib -0.145 | [4] 0.02 | crizotinib -0.235 | [5] -0.043 | [6] 0.16 | duvelisib -0.062 | gandotinib -0.174 | tozasertib -0.071 | [7] 0.014 | doramapimod 0.035

HAT1 (UniProt O14929)
UniProt O14929, sequence (O14929 whole entry, looked up): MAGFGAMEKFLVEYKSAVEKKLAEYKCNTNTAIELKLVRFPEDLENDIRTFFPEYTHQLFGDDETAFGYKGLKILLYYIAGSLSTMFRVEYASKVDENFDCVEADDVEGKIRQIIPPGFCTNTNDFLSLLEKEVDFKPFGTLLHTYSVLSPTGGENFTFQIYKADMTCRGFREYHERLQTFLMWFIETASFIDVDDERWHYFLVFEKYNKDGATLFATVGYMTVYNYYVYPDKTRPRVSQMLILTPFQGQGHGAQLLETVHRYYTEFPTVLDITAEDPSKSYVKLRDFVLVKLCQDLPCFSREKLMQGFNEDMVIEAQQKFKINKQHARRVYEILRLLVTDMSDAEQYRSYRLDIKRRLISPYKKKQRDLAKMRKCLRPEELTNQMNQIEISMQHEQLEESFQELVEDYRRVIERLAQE
inactive: [1] 0.14 | filanesib -0.049 | zotarolimus 0.075 | idasanutlin 0.055 | alisertib 0.019 | [2] 0.066 | gefitinib 0.008 | [3] -0.014 | lapatinib -0.002 | pictilisib -0.076 | [4] -0.011 | crizotinib 0.013 | [5] 0.007 | [6] -0.225 | duvelisib -0.031 | gandotinib 0.019 | tozasertib 0.024 | [7] 0.033 | doramapimod -0.04 | ispinesib 0.135

GHDC (UniProt Q8N2G8)
inactive: [1] -0.026 | filanesib -0.127 | zotarolimus 0.021 | idasanutlin 0.061 | alisertib -0.057 | [2] -0.13 | gefitinib 0.037 | [3] 0.087 | lapatinib 0.042 | pictilisib 0.042 | [4] 0.041 | crizotinib -0.02 | [5] 0.021 | [6] -0.074 | duvelisib 0.043 | gandotinib 0.002 | tozasertib -0.01 | [7] -0.039 | doramapimod -0.041 | ispinesib -0.132

GTF3A (UniProt Q92664)
UniProt Q92664, sequence (Q92664 whole entry, looked up): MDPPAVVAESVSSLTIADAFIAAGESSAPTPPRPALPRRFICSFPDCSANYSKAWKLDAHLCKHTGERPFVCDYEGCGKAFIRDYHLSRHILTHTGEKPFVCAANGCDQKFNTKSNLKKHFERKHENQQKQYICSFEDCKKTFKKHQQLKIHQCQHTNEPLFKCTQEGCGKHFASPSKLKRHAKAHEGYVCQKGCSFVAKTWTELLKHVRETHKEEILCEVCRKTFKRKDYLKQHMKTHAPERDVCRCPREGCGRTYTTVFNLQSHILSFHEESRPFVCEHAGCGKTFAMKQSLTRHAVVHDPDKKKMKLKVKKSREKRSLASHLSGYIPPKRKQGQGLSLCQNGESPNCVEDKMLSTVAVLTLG
inactive: [1] 0.092 | filanesib -0.138 | zotarolimus 0.067 | idasanutlin -0.018 | alisertib 0.014 | [2] -0.225 | gefitinib -0.139 | [3] -0.006 | lapatinib 0.099 | pictilisib -0.042 | [4] -0.002 | crizotinib -0.145 | [5] 0.015 | [6] 0.078 | duvelisib 0.019 | gandotinib 0.023 | tozasertib -0.025 | [7] 0.023 | doramapimod -0.001

FERMT3 (UniProt Q86UX7)
UniProt Q86UX7, sequence (Q86UX7 whole entry, looked up): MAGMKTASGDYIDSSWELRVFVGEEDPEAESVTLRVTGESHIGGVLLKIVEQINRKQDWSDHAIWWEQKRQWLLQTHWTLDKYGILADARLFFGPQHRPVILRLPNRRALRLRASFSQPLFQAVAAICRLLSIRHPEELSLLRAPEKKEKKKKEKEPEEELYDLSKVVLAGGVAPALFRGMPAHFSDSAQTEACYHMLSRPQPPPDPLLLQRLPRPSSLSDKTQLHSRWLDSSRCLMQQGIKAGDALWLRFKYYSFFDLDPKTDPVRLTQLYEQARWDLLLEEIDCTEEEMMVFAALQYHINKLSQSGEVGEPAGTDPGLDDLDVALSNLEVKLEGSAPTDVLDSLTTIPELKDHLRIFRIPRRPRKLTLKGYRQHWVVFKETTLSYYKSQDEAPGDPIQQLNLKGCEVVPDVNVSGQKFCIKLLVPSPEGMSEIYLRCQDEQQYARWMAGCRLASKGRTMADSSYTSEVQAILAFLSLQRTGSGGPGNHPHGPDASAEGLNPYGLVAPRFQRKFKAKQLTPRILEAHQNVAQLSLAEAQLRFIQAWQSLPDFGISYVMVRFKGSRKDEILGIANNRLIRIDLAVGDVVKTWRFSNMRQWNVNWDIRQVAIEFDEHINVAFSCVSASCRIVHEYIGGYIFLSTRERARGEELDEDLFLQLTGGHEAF
inactive: [1] 0.046 | filanesib -0.037 | zotarolimus 0.033 | idasanutlin -0.068 | alisertib -0.104 | [2] 0 | gefitinib -0.007 | [3] 0.001 | lapatinib -0.006 | pictilisib 0.009 | [4] 0.038 | crizotinib -0.091 | [5] 0.02 | [6] -0.04 | duvelisib 0.005 | gandotinib -0.064 | tozasertib 0.022 | [7] 0.057 | doramapimod 0.001 | ispinesib -0.04

GLRX3 (UniProt O76003)
UniProt O76003, sequence (O76003 whole entry, looked up): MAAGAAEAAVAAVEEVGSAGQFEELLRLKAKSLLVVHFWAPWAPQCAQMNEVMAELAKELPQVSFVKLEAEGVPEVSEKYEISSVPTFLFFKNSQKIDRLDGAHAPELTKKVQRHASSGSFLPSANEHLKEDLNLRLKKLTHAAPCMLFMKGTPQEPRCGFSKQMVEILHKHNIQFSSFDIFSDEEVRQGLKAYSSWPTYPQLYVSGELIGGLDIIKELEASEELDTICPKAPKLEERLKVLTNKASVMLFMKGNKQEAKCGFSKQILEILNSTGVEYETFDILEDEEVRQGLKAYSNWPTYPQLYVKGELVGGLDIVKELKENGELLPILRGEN
inactive: [1] 0.005 | filanesib -0.056 | zotarolimus 0.056 | idasanutlin -0.001 | alisertib -0.063 | [2] 0.012 | gefitinib -0.009 | [3] -0.018 | lapatinib 0.062 | pictilisib -0.003 | [4] 0.03 | crizotinib 0.098 | [5] 0.06 | [6] -0.068 | duvelisib 0.043 | gandotinib -0.094 | tozasertib 0.077 | [7] 0.041 | doramapimod -0.075 | ispinesib 0.068

FBL (UniProt P22087)
UniProt P22087, sequence (P22087 whole entry, looked up): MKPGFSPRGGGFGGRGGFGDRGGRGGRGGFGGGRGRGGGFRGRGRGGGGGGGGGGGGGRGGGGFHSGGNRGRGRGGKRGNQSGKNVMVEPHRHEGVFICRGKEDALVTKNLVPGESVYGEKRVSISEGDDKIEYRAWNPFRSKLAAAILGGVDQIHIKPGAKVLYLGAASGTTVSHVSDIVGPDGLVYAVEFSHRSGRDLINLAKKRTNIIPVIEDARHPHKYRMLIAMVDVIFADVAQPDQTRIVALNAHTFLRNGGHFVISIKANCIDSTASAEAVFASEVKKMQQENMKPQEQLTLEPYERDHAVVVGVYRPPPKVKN
inactive: [1] -0.154 | filanesib 0.664 | zotarolimus 0.034 | idasanutlin 0.441 | alisertib 0.006 | [2] 0.077 | gefitinib 0.059 | [3] -0.069 | lapatinib 0.11 | pictilisib -0.093 | [4] -0.054 | crizotinib 0.075 | [5] -0.266 | [6] 0.379 | duvelisib -0.084 | gandotinib 0.124 | tozasertib -0.043 | [7] -0.01 | doramapimod 0.279 | ispinesib 0.097

GSR (UniProt P00390)
UniProt P00390, sequence (P00390 whole entry, looked up): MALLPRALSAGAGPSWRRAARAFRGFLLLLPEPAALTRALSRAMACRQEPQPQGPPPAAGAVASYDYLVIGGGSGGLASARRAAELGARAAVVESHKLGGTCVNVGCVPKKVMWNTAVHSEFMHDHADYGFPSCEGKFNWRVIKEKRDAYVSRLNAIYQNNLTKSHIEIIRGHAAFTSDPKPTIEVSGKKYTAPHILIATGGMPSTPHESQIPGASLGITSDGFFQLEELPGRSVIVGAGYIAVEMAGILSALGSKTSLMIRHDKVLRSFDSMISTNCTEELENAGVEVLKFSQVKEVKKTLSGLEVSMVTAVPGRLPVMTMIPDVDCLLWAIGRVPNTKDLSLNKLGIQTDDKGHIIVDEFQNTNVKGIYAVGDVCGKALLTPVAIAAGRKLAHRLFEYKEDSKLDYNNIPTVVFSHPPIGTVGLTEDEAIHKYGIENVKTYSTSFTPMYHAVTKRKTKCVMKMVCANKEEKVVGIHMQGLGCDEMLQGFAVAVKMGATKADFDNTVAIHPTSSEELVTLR
inactive: [1] 0.023 | filanesib -0.065 | zotarolimus -0.039 | idasanutlin -0.049 | alisertib -0.032 | [2] 0.015 | gefitinib -0.016 | [3] 0.043 | lapatinib -0.057 | pictilisib 0.036 | [4] 0.009 | crizotinib 0.046 | [5] 0.029 | [6] -0.085 | duvelisib 0.014 | gandotinib 0.002 | tozasertib -0.011 | [7] -0.02 | doramapimod -0.047 | ispinesib -0.003

HDHD2 (UniProt Q9H0R4)
UniProt Q9H0R4, sequence (Q9H0R4 whole entry, looked up): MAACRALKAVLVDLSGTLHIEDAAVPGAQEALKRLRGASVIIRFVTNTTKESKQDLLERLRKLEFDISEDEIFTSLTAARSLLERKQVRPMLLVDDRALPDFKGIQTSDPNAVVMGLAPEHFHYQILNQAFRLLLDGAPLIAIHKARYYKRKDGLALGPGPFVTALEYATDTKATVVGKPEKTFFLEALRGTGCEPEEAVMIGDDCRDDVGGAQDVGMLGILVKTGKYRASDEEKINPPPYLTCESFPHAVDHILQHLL
inactive: [1] 0.048 | filanesib -0.097 | zotarolimus -0.027 | idasanutlin 0.006 | alisertib -0.06 | [2] -0.007 | gefitinib 0.024 | [3] 0.085 | lapatinib -0.03 | pictilisib -0.011 | [4] -0.11 | crizotinib -0.031 | [5] -0.01 | [6] 0.001 | duvelisib -0.019 | gandotinib 0 | tozasertib -0.039 | [7] -0.023 | doramapimod -0.081 | ispinesib 0.004

GUK1 isoform 2 (UniProt Q16774)
UniProt Q16774, sequence (Q16774 whole entry, looked up): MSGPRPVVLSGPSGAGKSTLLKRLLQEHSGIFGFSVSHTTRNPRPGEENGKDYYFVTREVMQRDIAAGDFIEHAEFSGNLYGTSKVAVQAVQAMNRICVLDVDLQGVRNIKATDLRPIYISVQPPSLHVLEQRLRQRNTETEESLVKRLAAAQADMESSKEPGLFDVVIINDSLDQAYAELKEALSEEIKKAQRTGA
inactive: [1] 0.215 | filanesib -0.005 | zotarolimus 0.022 | idasanutlin -0.04 | alisertib -0.048 | [2] 0.155 | gefitinib -0.05 | [3] -0.019 | lapatinib -0.001 | pictilisib 0.017 | [4] 0.13 | crizotinib -0.007 | [5] 0.161 | [6] 0.049 | duvelisib 0.123 | gandotinib -0.03 | tozasertib 0.018 | [7] 0.102 | doramapimod -0.004 | ispinesib 0.012
